What all share (test): yeast three-hybrid, YBZ-1, SC-Leu-His + 0.5 mM 3-AT, 4 days
Details in all cases: tags: N-Gal4 AD-HA kept; label: inside an RPR1-promoter hybrid RNA with tandem MS2 sites; ssRNA

The target of one test is PUM1 PUF domain R8-KKR (Homo sapiens, UniProt Q14671 828-1176, N1122K;Y1123K;Q1126R). In a few lines:
(§1)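 Repeat regions from input (SC-Leu) and selection (SC-Leu-His + 0.5 mM 3-AT) plates were PCR-amplified and Illumina-sequenced after four days of growth. The cells were strain YBZ-1 with a LexA–MS2 coat fusion and a HIS3 reporter, co-expressing Pumilio-1 PUF domain libraries and matching RNA elements from a centromeric plasmid. The interaction score is the log change in variant frequency from input to selection, taken in log2 with a pseudocount of 1 for absent variants.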

A further test addresses PUM1 PUF domain R5-DFP (Homo sapiens, UniProt Q14671 828-1176, C1007D;R1008F;Q1011P). Put shortly: as §1
The target of a further test is PUM1 PUF domain R5-PRE (Homo sapiens, UniProt Q14671 828-1176, C1007P;Q1011E). In a few lines: as §1
PUM1 PUF domain R5-PRE, sequence (Q14671 828-1176 C1007P/Q1011E): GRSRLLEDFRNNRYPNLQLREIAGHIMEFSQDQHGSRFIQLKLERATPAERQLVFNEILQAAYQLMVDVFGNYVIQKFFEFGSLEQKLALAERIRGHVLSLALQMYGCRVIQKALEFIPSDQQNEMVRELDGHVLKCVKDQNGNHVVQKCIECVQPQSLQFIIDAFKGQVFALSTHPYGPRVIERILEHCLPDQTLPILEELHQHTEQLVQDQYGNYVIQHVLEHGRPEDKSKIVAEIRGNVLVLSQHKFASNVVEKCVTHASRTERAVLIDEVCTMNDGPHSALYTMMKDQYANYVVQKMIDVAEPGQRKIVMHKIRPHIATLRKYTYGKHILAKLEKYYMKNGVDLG
Another test addresses PUM1 PUF domain R3-LRR (Homo sapiens, UniProt Q14671 828-1176, C935L;Q939R). Put shortly:
as §1

The target of another test is PUM1 PUF domain R3-YSV (Homo sapiens, UniProt Q14671 828-1176, C935Y;R936S;Q939V). In a few lines: as §1
PUM1 PUF domain R3-YSV, sequence (Q14671 828-1176 C935Y/R936S/Q939V): as the sequence (Q14671 828-1176 C1007P/Q1011E) above, with C108Y, R109S, Q112V, P180C, E184Q counted along it
The target in another test is PUM1 PUF domain R3-LHA (Homo sapiens, UniProt Q14671 828-1176, C935L;R936H;Q939A). Put shortly:
as §1

The next test concerns the target PUM1 PUF domain R1-KGL (Homo sapiens, UniProt Q14671 828-1176, S863K;R864G;Q867L). Put shortly: as §1
For a further test, the target named is PUM1 PUF domain R1-KWM (Homo sapiens, UniProt Q14671 828-1176, S863K;R864W;Q867M). Put shortly:
as §1

Another test addresses PUM1 PUF domain R5-RAN (Homo sapiens, UniProt Q14671 828-1176, C1007R;R1008A;Q1011N). In a few lines:
as §1

The target of another test is PUM1 PUF domain R3-DWS (Homo sapiens, UniProt Q14671 828-1176, C935D;R936W;Q939S). In a few lines: as §1
PUM1 PUF domain R3-DWS, sequence (Q14671 828-1176 C935D/R936W/Q939S): as the sequence (Q14671 828-1176 C1007P/Q1011E) above, with C108D, R109W, Q112S, P180C, E184Q counted along it
Another test has as its target PUM1 PUF domain R4-EPR (Homo sapiens, UniProt Q14671 828-1176, N971E;H972P;Q975R). Put shortly:
as §1

The target in a further test is PUM1 PUF domain R4-RCG (Homo sapiens, UniProt Q14671 828-1176, N971R;H972C;Q975G). Put shortly:
as §1

The target of a further test is PUM1 PUF domain R4-APS (Homo sapiens, UniProt Q14671 828-1176, N971A;H972P;Q975S). In a few lines:
as §1

A further test addresses PUM1 PUF domain R5-DHL (Homo sapiens, UniProt Q14671 828-1176, C1007D;R1008H;Q1011L). Put shortly: as §1
The next test has as its target T1, PUM1 PUF domain R6-SWC (Homo sapiens, UniProt Q14671 828-1176, N1043S;Y1044W;Q1047C).
T1 sequence: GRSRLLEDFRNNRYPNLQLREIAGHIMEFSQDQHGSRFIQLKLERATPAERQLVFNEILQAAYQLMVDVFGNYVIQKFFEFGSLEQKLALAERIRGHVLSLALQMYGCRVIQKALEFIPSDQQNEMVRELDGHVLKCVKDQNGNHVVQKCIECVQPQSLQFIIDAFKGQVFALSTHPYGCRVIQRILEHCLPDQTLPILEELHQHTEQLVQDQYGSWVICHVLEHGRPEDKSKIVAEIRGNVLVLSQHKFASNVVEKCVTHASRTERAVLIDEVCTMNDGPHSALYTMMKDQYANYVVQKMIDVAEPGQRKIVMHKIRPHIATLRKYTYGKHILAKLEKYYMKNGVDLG
Put shortly: as §1

A further test concerns the target PUM1 PUF domain R4-VGI (Homo sapiens, UniProt Q14671 828-1176, N971V;H972G;Q975I). Put shortly:
as §1

A further test concerns the target PUM1 PUF domain R1-GRH (Homo sapiens, UniProt Q14671 828-1176, S863G;Q867H). Put shortly:
as §1

A further test addresses PUM1 PUF domain R5-SGV (Homo sapiens, UniProt Q14671 828-1176, C1007S;R1008G;Q1011V). Put shortly: as §1
Another test has as its target PUM1 PUF domain R5-DKR (Homo sapiens, UniProt Q14671 828-1176, C1007D;R1008K;Q1011R). Put shortly: as §1
A further test deals with PUM1 PUF domain R5-KGV (Homo sapiens, UniProt Q14671 828-1176, C1007K;R1008G;Q1011V). In a few lines:
as §1

PUM1 PUF domain R4-EPR, sequence (Q14671 828-1176 N971E/H972P/Q975R): as the sequence (Q14671 828-1176 C1007P/Q1011E) above, with N144E, H145P, Q148R, P180C, E184Q counted along it
PUM1 PUF domain R5-DHL, sequence (Q14671 828-1176 C1007D/R1008H/Q1011L): as the sequence (Q14671 828-1176 C1007P/Q1011E) above, with P180D, R181H, E184L counted along it
PUM1 PUF domain R5-RAN, sequence (Q14671 828-1176 C1007R/R1008A/Q1011N): as the sequence (Q14671 828-1176 C1007P/Q1011E) above, with P180R, R181A, E184N counted along it
PUM1 PUF domain R3-LRR, sequence (Q14671 828-1176 C935L/Q939R): as the sequence (Q14671 828-1176 C1007P/Q1011E) above, with C108L, Q112R, P180C, E184Q counted along it
PUM1 PUF domain R1-KGL, sequence (Q14671 828-1176 S863K/R864G/Q867L): as the sequence (Q14671 828-1176 C1007P/Q1011E) above, with S36K, R37G, Q40L, P180C, E184Q counted along it
PUM1 PUF domain R5-KGV, sequence (Q14671 828-1176 C1007K/R1008G/Q1011V): as the sequence (Q14671 828-1176 C1007P/Q1011E) above, with P180K, R181G, E184V counted along it
PUM1 PUF domain R5-SGV, sequence (Q14671 828-1176 C1007S/R1008G/Q1011V): as the sequence (Q14671 828-1176 C1007P/Q1011E) above, with P180S, R181G, E184V counted along it
PUM1 PUF domain R5-DFP, sequence (Q14671 828-1176 C1007D/R1008F/Q1011P): as the sequence (Q14671 828-1176 C1007P/Q1011E) above, with P180D, R181F, E184P counted along it
PUM1 PUF domain R5-DKR, sequence (Q14671 828-1176 C1007D/R1008K/Q1011R): as the sequence (Q14671 828-1176 C1007P/Q1011E) above, with P180D, R181K, E184R counted along it

As to “GGCUAGAACUAGUGGAUCCCCCGGCGCCCGGCGGCUCGAGCCCGGGUAAGCGUAAAUAGUCUGCAUGCCGCCGGGCGCCAUGCCUGCAGGUCGACUCUAGAAAACAUG”, the binding signal with PUM1 PUF domain R8-KKR is 5.03 log2 enrichment (interaction score).
On to “GGCUAGAACUAGUGGAUCCCCCGGCGCCCGGCGGCUCGAGCCCGGGUAAGUGUUAAUAGUCUGCAUGCCGCCGGGCGCCAUGCCUGCAGGUCGACUCUAGAAAACAUG”, for which the figures for the binding signal with PUM1 PUF domain R5-DFP and in the test with PUM1 PUF domain R5-PRE were 5.24 log2 enrichment (interaction score) and 2.73 log2 enrichment (interaction score), respectively.
Consider “GGCUAGAACUAGUGGAUCCCCCGGCGCCCGGCGGCUCGAGCCCGGGUAAGUGUAAGUAGUCUGCAUGCCGCCGGGCGCCAUGCCUGCAGGUCGACUCUAGAAAACAUG”, for which the binding signal with PUM1 PUF domain R3-LRR was 3.15 log2 enrichment (interaction score); in the test with PUM1 PUF domain R3-YSV, 2.32 log2 enrichment (interaction score); with PUM1 PUF domain R3-LHA, 6.33 log2 enrichment (interaction score).
As for “GGCUAGAACUAGUGGAUCCCCCGGCGCCCGGCGGCUCGAGCCCGGGUAAGUGUAAAUGGUCUGCAUGCCGCCGGGCGCCAUGCCUGCAGGUCGACUCUAGAAAACAUG”, the figures for the binding signal with PUM1 PUF domain R1-KGL and with PUM1 PUF domain R1-KWM were 1.8 log2 enrichment (interaction score) and 1.15 log2 enrichment (interaction score), respectively.
Regarding “GGCUAGAACUAGUGGAUCCCCCGGCGCCCGGCGGCUCGAGCCCGGGUAAGUGUAAAUAGUCUGCAUGCCGCCGGGCGCCAUGCCUGCAGGUCGACUCUAGAAAACAUG”, the binding signal is 2.14 log2 enrichment (interaction score) with PUM1 PUF domain R5-RAN; 4.09 log2 enrichment (interaction score) with PUM1 PUF domain R3-DWS; 4.56 log2 enrichment (interaction score) with PUM1 PUF domain R4-EPR; 3.26 log2 enrichment (interaction score) with PUM1 PUF domain R4-RCG; 4.36 log2 enrichment (interaction score) with PUM1 PUF domain R4-APS; 3.58 log2 enrichment (interaction score) in the test with PUM1 PUF domain R5-DHL. The binding signal was 3.92 log2 enrichment (interaction score) in the test with PUM1 PUF domain R6-SWC, 1.33 log2 enrichment (interaction score) in the test with PUM1 PUF domain R8-KKR, 2.49 log2 enrichment (interaction score) with PUM1 PUF domain R4-VGI and 3.07 log2 enrichment (interaction score) with PUM1 PUF domain R5-PRE.
Turning to “GGCUAGAACUAGUGGAUCCCCCGGCGCCCGGCGGCUCGAGCCCGGGUAAGUGUAAAUUGUCUGCAUGCCGCCGGGCGCCAUGCCUGCAGGUCGACUCUAGAAAACAUG”, the values for the binding signal with PUM1 PUF domain R1-KWM and in the test with PUM1 PUF domain R1-GRH were 3.92 log2 enrichment (interaction score) and 2.32 log2 enrichment (interaction score), respectively.
For “GGCUAGAACUAGUGGAUCCCCCGGCGCCCGGCGGCUCGAGCCCGGGUAAGUGUAUAUAGUCUGCAUGCCGCCGGGCGCCAUGCCUGCAGGUCGACUCUAGAAAACAUG”, in the test with PUM1 PUF domain R4-EPR, the binding signal was 2.23 log2 enrichment (interaction score).
For “GGCUAGAACUAGUGGAUCCCCCGGCGCCCGGCGGCUCGAGCCCGGGUAAGUGUAAAUCGUCUGCAUGCCGCCGGGCGCCAUGCCUGCAGGUCGACUCUAGAAAACAUG”, the binding signal was 3.12 log2 enrichment (interaction score) in the test with PUM1 PUF domain R1-KGL and 1.98 log2 enrichment (interaction score) with PUM1 PUF domain R1-GRH.
For the sequence “GGCUAGAACUAGUGGAUCCCCCGGCGCCCGGCGGCUCGAGCCCGGGUAAGUGUAAUUAGUCUGCAUGCCGCCGGGCGCCAUGCCUGCAGGUCGACUCUAGAAAACAUG”, the values for the binding signal in the test with PUM1 PUF domain R3-LRR and with PUM1 PUF domain R3-LHA were 0.21 log2 enrichment (interaction score) and 3.56 log2 enrichment (interaction score), respectively.
In the case of “GGCUAGAACUAGUGGAUCCCCCGGCGCCCGGCGGCUCGAGCCCGGGUAAGUGUACAUAGUCUGCAUGCCGCCGGGCGCCAUGCCUGCAGGUCGACUCUAGAAAACAUG”, the binding signal is 3.74 log2 enrichment (interaction score) in the test with PUM1 PUF domain R4-EPR and 1.86 log2 enrichment (interaction score) with PUM1 PUF domain R4-APS.
Take “GGCUAGAACUAGUGGAUCCCCCGGCGCCCGGCGGCUCGAGCCCGGGUAAGUGUGAAUAGUCUGCAUGCCGCCGGGCGCCAUGCCUGCAGGUCGACUCUAGAAAACAUG”: the binding signal was 2.69 log2 enrichment (interaction score) with PUM1 PUF domain R5-SGV, 2.54 log2 enrichment (interaction score) with PUM1 PUF domain R5-DHL and 3.8 log2 enrichment (interaction score) with PUM1 PUF domain R5-PRE.
“GGCUAGAACUAGUGGAUCCCCCGGCGCCCGGCGGCUCGAGCCCGGGUAAGUGUCAAUAGUCUGCAUGCCGCCGGGCGCCAUGCCUGCAGGUCGACUCUAGAAAACAUG”: the binding signal with PUM1 PUF domain R5-DKR was 5.01 log2 enrichment (interaction score); in the test with PUM1 PUF domain R5-RAN, 2.21 log2 enrichment (interaction score); in the test with PUM1 PUF domain R5-KGV, 4.44 log2 enrichment (interaction score); in the test with PUM1 PUF domain R5-DHL it was 2.14 log2 enrichment (interaction score).

Values taken from article PMC8384837, “Expanding the binding specificity for RNA recognition by a PUF domain”.
